Laboratory results published in PubChem BioAssay (Tox21).
Records with an inconclusive call do not appear. The source made the active and inactive calls. Unless noted, calls come from the whole dose curve.

Tests used:
Aromatase (Homo sapiens) = Aromatase (Homo sapiens) (UniProt P11511); experiment: qHTS assay to identify aromatase inhibitors (AID 743083; active = well fitted curve in the direction sought with a large enough effect in the repeat runs; an effect the other way counts as inactive or inconclusive; note: nearly all actives have a fitted effect of over 55% in size; note: potency is the fitted concentration of half-maximal effect)
Sequence of Aromatase (Homo sapiens) (P11511 whole entry, looked up): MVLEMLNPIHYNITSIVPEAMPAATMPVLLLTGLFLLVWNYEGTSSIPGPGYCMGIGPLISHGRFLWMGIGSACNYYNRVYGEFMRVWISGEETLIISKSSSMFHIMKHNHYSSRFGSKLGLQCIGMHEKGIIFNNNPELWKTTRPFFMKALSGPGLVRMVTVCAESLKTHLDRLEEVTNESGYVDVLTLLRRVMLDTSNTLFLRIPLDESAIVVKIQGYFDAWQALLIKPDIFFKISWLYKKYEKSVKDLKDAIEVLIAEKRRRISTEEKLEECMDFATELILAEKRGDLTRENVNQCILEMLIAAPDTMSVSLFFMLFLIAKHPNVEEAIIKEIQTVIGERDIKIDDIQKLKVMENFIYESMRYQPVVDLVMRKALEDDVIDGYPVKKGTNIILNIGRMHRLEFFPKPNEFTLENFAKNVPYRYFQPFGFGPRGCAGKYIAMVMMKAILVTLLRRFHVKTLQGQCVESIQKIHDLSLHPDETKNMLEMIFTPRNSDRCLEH

[1] = target: Aryl hydrocarbon receptor (Homo sapiens) (UniProt P35869); experiment: qHTS assay to identify small molecule that activate the aryl hydrocarbon receptor (AhR) signaling pathway (AID 743085; active = well fitted curve in the direction sought with a large enough effect in the repeat runs; an effect the other way counts as inactive or inconclusive;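 note: HG2L7.5c1 human HepG2 liver cells with stably integrated DRE-driven firefly reporter; series mostly up to about 70 µM; nearly all actives have a fitted effect of over 15% in size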)
Sequence of Aryl hydrocarbon receptor (Homo sapiens) (P35869 whole entry, looked up): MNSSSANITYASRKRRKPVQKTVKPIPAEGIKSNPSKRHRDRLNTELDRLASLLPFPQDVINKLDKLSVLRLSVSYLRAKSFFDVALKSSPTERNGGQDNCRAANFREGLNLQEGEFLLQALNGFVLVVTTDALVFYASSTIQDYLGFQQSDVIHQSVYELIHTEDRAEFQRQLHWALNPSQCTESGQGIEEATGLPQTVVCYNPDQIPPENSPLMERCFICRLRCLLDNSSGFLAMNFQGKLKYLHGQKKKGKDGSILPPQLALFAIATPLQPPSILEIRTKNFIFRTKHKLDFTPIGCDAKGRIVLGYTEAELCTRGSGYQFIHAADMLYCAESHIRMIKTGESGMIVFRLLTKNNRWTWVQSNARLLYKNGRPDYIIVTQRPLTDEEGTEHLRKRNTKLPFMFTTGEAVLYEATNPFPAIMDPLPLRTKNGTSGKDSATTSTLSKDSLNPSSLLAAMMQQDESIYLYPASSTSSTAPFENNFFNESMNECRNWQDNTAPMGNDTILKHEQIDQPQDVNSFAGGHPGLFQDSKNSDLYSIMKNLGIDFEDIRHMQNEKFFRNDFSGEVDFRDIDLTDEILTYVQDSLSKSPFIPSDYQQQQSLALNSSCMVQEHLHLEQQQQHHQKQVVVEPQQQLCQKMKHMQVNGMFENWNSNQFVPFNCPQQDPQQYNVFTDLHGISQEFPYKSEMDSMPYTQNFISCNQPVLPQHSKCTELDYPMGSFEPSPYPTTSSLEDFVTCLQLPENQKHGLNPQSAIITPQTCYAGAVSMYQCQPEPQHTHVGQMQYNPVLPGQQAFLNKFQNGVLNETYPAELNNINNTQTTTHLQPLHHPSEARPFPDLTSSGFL
Procedure, shortened: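 HepG2 cells stably carrying a 20-DRE firefly luciferase reporter (HG2L7.5c1) treated with compound for 24 hr at 37C. Luciferase read by ONE-Glo luminescence, with CellTiter-Fluor viability read first.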

[2] = target: Acetylcholinesterase (Homo sapiens) (UniProt P22303); experiment: Acetylcholinesterase (AChE) small molecule antagonists: colormetric cell-based qHTS assay (AID 1347395); note: nearly all actives have a fitted effect of over 30% in size; note: potency is the fitted concentration of half-maximal effect
Sequence of Acetylcholinesterase (Homo sapiens) (P22303 whole entry, looked up): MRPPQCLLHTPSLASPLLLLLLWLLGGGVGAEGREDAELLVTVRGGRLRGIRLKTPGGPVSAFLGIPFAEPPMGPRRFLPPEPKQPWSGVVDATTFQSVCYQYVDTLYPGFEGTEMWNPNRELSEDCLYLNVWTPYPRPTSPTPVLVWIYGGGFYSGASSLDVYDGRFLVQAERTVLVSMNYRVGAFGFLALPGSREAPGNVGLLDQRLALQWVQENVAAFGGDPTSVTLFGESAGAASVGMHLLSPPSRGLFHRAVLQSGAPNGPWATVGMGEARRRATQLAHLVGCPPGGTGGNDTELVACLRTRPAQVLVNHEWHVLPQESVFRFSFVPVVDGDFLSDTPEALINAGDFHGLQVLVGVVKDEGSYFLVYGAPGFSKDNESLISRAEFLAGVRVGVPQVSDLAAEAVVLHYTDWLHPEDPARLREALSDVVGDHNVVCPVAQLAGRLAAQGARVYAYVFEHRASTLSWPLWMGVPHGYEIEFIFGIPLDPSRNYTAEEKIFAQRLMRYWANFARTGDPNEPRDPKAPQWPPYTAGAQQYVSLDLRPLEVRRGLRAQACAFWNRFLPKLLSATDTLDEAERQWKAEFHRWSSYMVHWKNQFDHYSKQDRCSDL
Procedure, shortened: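 SH-SY5Y cells attached overnight, exposed to compound 30 min at 37 C, then given DTNB/acetylthiocholine; after 90 min at 37 C, colorimetric thiocholine read gives cellular AChE activity.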

[3] = target: Acetylcholinesterase (Homo sapiens) (UniProt P22303); experiment: Acetylcholinesterase (AChE) small molecule antagonists: enzyme-based qHTS assay (AID 1347397); settings: Potency: AChE enzyme activity inhibition; outcome: AChE enzyme activity inhibition; note: nearly all actives have a fitted effect of over 55% in size; note: potency is the fitted concentration of half-maximal effect
Procedure, shortened: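 Recombinant human AChE, dispensed at 50 mU/mL, was preincubated with Tox21 10K compounds or DMSO vehicle for 30 min at room temperature. DTNB plus acetylthiocholine was then added, and thiocholine was measured colorimetrically after a further 10 min.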

[4] = target: Acetylcholinesterase (Homo sapiens) (UniProt P22303); experiment: Acetylcholinesterase (AChE) small molecule antagonists: fluorescence cell-based qHTS assay (AID 1347398); settings: Potency: AChE activity; outcome: AChE activity; note: nearly all actives have a fitted effect of over 50% in size
Procedure, shortened: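 Human SH-SY5Y cells were plated overnight at 37 C, exposed to compound for 30 min at 37 C, 5% CO2, then given acetylthiocholine plus Thiolite Green for 40 min at room temperature; thiocholine fluorescence (Ex/Em 490/520 nm) reports endogenous AChE activity.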

[5] = target: Acetylcholinesterase (Homo sapiens) (UniProt P22303); experiment: Acetylcholinesterase (AChE) small molecule antagonists: enzyme-based qHTS assay with human liver microsomes (AID 1347399); settings: Potency: qHTS inhibition; outcome: qHTS inhibition; note: nearly all actives have a fitted effect of over 60% in size
Procedure, shortened: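 Recombinant human AChE (50 mU/mL in the enzyme mix) and human liver microsomes (0.25 mg/mL final) were preincubated with compound and NADPH (0.25 mg/mL final) for 30 min at 37 C. Acetylthiocholine/DTNB was then added; thiocholine was read colorimetrically after 10 min at room temperature.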

[6] = target: Glucocorticoid receptor (Homo sapiens) (UniProt P04150); experiment: qHTS assay to identify small molecule antagonists of the glucocorticoid receptor (GR) signaling pathway (AID 720692; active = well fitted inhibition curve with a large enough effect in the signal ratio in the repeat runs, not every such curve was filed as active; the % refers to the signal ratio)
Sequence of Glucocorticoid receptor (Homo sapiens) (P04150 whole entry, looked up): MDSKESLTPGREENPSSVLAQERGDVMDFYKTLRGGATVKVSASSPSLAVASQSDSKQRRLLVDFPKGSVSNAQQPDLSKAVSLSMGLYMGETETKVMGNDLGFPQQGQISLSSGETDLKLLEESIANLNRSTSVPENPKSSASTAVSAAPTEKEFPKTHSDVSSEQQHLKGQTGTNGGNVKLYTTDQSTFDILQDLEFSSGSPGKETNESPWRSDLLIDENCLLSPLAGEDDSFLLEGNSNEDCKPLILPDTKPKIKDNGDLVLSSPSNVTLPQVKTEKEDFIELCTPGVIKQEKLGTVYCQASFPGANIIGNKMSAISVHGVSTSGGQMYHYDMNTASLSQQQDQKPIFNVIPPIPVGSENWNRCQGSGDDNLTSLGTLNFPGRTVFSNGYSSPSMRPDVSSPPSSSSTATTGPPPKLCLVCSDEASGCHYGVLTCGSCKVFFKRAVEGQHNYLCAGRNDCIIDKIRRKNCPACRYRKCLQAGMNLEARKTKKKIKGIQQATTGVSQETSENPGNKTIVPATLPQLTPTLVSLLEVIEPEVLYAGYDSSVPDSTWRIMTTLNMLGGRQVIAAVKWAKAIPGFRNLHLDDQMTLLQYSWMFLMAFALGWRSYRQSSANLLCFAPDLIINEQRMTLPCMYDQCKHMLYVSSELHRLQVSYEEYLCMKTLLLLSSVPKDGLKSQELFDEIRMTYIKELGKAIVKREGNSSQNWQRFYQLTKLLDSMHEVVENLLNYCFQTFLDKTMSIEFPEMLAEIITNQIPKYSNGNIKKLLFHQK
Procedure, shortened: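 GR-bla HeLa cells (beta-lactamase reporter under glucocorticoid response element) were pre-plated 4 h at 37 C, treated with compounds plus 5 nM dexamethasone (final) for 18 h, then read by LiveBLAzer B/G FRET fluorescence after 2 h.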

[7] = qHTS assay for small molecule agonists of the p53 signaling pathway (AID 651631); note: nearly all actives have a fitted effect of over 15% in size; note: potency is the fitted concentration of half-maximal effect
Procedure, shortened: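 HCT-116 cells carrying a beta-lactamase reporter under p53 response elements were dosed with compound for 16 h at 37 °C. LiveBLAzer B/G FRET substrate was then added for 2 h at room temperature, and fluorescence intensity was read to detect pathway agonism.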

Measured: Potency

Cc1cc(C)c(N)cc1C
not listed: [6] | [7]
inactive: all other assays above

CCCCOCCOC(=O)COc1ccc(Cl)cc1Cl
inactive: [2] | [3] | [4] | [5]

NCc1cccc(C2CCN(C(=O)c3ccc(C#Cc4ccccc4F)o3)CC2)c1
inactive: [2] | [5]
active: [3] 79.6 µM

CCCCCOc1ccccc1/C(=C\SC)n1ccnc1
inactive: [2] | [3] | [4] | [5]

C=CCOc1ccccc1OCC(O)CNC(C)C (configuration not stated)
inactive: [2] | [3] | [4] | [5]

CCCN(CCC)CCc1cccc2c1CC(=O)N2
inactive: [2] | [3] | [5]

O=C(NS(=O)(=O)/C=C/c1cccs1)c1ccc(F)cc1Br
inactive: [2] | [3] | [4] | [5]

CN1CCC(N(Cc2cccs2)c2ccccc2)CC1
not listed: Aromatase (Homo sapiens) | [7]
inactive: all other assays above

CCCCN1C(=O)[C@@H]([C@H](O)C2CCCCC2)NC(=O)C12CCN(Cc1ccc(Oc3ccc(C(=O)O)cc3)cc1)CC2
inactive: [2] | [3] | [5]

c1ccc(C(O[C@H]2CCCN(CCc3ccc4c(c3)OCO4)C2)c2ccccc2)cc1
inactive: [2] | [3] | [5]

CO[C@@H]1[C@@H](O[C@@H]2O[C@H](C)[C@@H](O[C@H]3C[C@@](C)(O)[C@@H](O)[C@H](C)O3)[C@H](N(C)C)[C@H]2O)[C@@H](CC=O)C[C@@H](C)[C@@H](O[C@@H]2CC[C@H](N(C)C)[C@@H](C)O2)/C=C/C=C/C[C@@H](C)OC(=O)C[C@H]1OC(C)=O
inactive: [2] | [3] | [5]

CC(CO)(CO)[N+](=O)[O-]
not listed: [1] | [7]
inactive: all other assays above

CCN(CC)CCOc1ccc(C(O)(Cc2ccc(Cl)cc2)c2ccc(C)cc2)cc1 (configuration not stated)
inactive: [2] | [3] | [5]

Cc1ccc(C)c(N)c1
inactive: [7] | [2] | [3] | [4]

NCCCN1CCOCC1
inactive: [2] | [3] | [4] | [5]

COc1ccc(C(=O)Nc2ccccc2)cc1[N+](=O)[O-]
inactive: [3] | [5]
active: [2] 35.9 µM

CNC(=O)c1cnn(-c2nc(N)c3ncn([C@@H]4O[C@H](CO)[C@@H](O)[C@H]4O)c3n2)c1
inactive: [2] | [3] | [4] | [5]

CC(C)(c1cc(Br)c(OCCO)c(Br)c1)c1cc(Br)c(OCCO)c(Br)c1
active: [7] 42.3 µM | Aromatase (Homo sapiens) 42.3 µM
not listed: [6]
inactive: all other assays above

CCO[C@H](Cc1ccc(OCCc2ccc(OS(C)(=O)=O)cc2)cc1)C(=O)O
inactive: [2] | [3] | [5]

CO[Si](OC)(c1ccccc1)c1ccccc1
inactive: [2] | [3] | [4] | [5]

ClC(Cl)(Br)Br
inactive: [2] | [3] | [4] | [5]

Nc1ccc(S(=O)(=O)O)c(N)c1
inactive: [2] | [3] | [4] | [5]

O=C(Oc1ccccc1)c1ccccc1C(=O)Oc1ccccc1
inactive: Aromatase (Homo sapiens) | [2] | [3] | [4] | [5]

CC(=O)c1cccnc1
inactive: [2] | [3] | [4] | [5]

OCCN1CCN(CC/C=C2/c3ccccc3Sc3ccc(C(F)(F)F)cc32)CC1
inactive: [2] | [3] | [5]

CC(C)CC(O)CC(C)C
inactive: [2] | [3] | [4] | [5]

Brc1cc(Br)c(Oc2cc(Br)c(Br)cc2Br)cc1Br
inactive: [1] | [2] | [3] | [4] | [5]

O=C(Oc1cccc2cccnc12)c1ccccc1
inactive: [2] | [3] | [4] | [5]

OCCN1CCN(CCCN2c3ccccc3Sc3ccc(Cl)cc32)CC1
inactive: [2] | [3] | [5]

CSc1ccc(Oc2ccc(S(N)(=O)=O)cc2CN(C)C)cc1C
inactive: [2] | [3] | [5]

CC(=O)Oc1cccc(C)c1
inactive: [2] | [3] | [5]

CCO[C@@H]1O[C@H](C(COCc2ccccc2)OCc2ccccc2)[C@H](OCc2ccccc2)[C@H]1O (some centres not stated)
inactive: [2] | [3] | [5]

Cc1nc(-c2ccc(OCC(C)C)c(C#N)c2)sc1C(=O)O
inactive: [3] | [5]
active: [2] 27.5 µM

CCCC(C(=O)OCCN(CC)CC)(c1ccccc1)c1ccccc1
inactive: [2] | [3] | [5]
